High-throughput results as filed in PubChem BioAssay.
Hits are enriched below; roughly 6.6% of the tested compounds scored in any of these assays.
MCF10A rerep – A quantitative high throughput screen for small molecules that induce DNA re-replication in MCF 10a normal breast cells; AID 624296, 2012; Potency, µM (top dose mostly 46.1 µM), for inactives: at the highest dose activity, positive = re-replication, actives largely listed as activators; MCF 10A DNA re-replication, Hoechst nuclear intensity, 48 h; 2.9% of 350,000 active; note: % of control where 0% means no effect; nearly all actives have a fitted effect of over 50% in size
RGS4 inhibitor – Inhibitors of Regulator of G Protein Signaling (RGS) 4: qHTS | Regulator of G-protein signaling 4 (Homo sapiens), P49798 | Transcreener GDP fluorescence polarization, RGS4-accelerated GTP hydrolysis | Potency, µM (highest dose often 114 µM), for the others: at the top dose activity change, negative = inhibition, actives largely listed as inhibitors | 0.039% of 390,000 active; note: % is set by controls: 0 for no effect and ±100 for the full control effect; nearly all actives have a fitted effect of over 75% in size
Target sequence (P49798 whole entry, looked up): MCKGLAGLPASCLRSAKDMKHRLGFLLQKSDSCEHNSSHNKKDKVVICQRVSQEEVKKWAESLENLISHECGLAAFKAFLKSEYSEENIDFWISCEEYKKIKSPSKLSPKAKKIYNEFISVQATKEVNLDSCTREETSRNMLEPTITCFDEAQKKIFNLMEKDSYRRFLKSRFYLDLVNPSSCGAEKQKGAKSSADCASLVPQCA
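MLSMR compounds (23 nl, pin-transferred) preincubated 10 min at room temperature with a 500nM (2x) first reagent, then RGS4 at 900nM (2x) plus Transcreener GDP mix added; fluorescence polarization (620/688 nm) read before and after 90 min at 30 °C.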
KB-V1 MDR tox – qHTS assay for MDR1-selective chemotherapeutics: Primary screen using the drug-selected MDR subline cells KB-V1. KB-V1 MDR cells viability, CellTiter-Glo, 72 h. Potency, µM (highest dose often 46.1 µM), most hits filed as cytotoxic. 3.4% of 400,000 active; note: % is set by controls: 0 for no effect and ±100 for the full control effect; nearly all actives have a fitted effect of over 60% in size
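Cytotoxicity toward P-gp-expressing KB-V1 cells was determined as loss of CellTiter-Glo luminescence after 72 h at 37 degrees C. Compounds were tested in quantitative HTS format across a concentration range, with curves fitted to normalized data.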
SW480 rereplic – A quantitative high throughput screen for small molecules that induce DNA re-replication in SW480 colon adenocarcinoma cells; Potency, µM (titrated, usually from 46.1 µM), without a hit: at the top dose re-replication activation, usual class: activators; 1.8% of 340,000 active; AID 624297, 2012; SW480 DNA re-replication, Hoechst DNA content imaging, 48 h; note: % of control where 0% means no effect; nearly all actives have a fitted effect of over 55% in size
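DNA re-replication was detected as more nuclei of elevated Hoechst intensity after 48 hr exposure to compound (23 nL pinned per well of 250 cells).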
TSG101-PTAP inh – qHTS Assay for Iinhibitors of HIV-1 Budding by Blocking the Interaction of PTAP/TSG101; Potency, µM (highest dose often 115 µM), without a hit: top-dose activity change, negative = inhibition, hits mostly inhibitors; Fluorescence polarization, FITC-PTAP peptide / Tsg101 binding; AID 493005, 2010; 340,000 tested, under 10 active; Tumor susceptibility gene 101 protein (Homo sapiens), Q99816; active = well fitted inhibition curve with a large enough effect in the main read-out, with a control signal flat, not every such curve was filed as active; inconclusive = small, poorly fitted or top-dose-only effect, or effect the other way, or a change in a side signal; inactive = no such curve, though single readings can be large or run the other way; note: % of control where 0% means no effect
Target sequence (Q99816 whole entry, looked up): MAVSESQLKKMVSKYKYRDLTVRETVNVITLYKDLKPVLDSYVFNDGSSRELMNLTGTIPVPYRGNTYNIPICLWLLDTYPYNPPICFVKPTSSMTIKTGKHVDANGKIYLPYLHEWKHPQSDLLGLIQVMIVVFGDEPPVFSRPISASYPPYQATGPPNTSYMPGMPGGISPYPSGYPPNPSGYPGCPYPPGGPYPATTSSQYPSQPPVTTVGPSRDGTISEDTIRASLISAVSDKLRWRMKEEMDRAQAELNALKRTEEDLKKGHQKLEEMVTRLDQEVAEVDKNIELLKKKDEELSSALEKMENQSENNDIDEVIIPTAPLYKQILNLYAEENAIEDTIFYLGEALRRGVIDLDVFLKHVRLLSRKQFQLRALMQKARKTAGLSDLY
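Compounds were pin-transferred onto Tsg101 binding domain (10 uM final) in HEPES pH 7.5 buffer, then FITC-PTAP peptide was added at 50 nM final. After 20 min at RT, polarization reported peptide displacement across a qHTS concentration series.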
KB-3-1 tox – qHTS assay for MDR1-selective chemotherapeutics: Primary screen using the parental adenocarcinoma cell KB-3-1 | 1.4% of 400,000 active | AID 1347075, 2019 | KB-3-1 viability, CellTiter-Glo ATP luminescence, 72 h | Potency, µM (doses to about 46.1 µM), hits mostly cytotoxic; note: % is set by controls: 0 for no effect and ±100 for the full control effect; nearly all actives have a fitted effect of over 60% in size
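Parental KB-3-1 adenocarcinoma cells in phenol-red-free DMEM with 10% FBS were pin-treated with compounds at several concentrations, incubated 72 h at 37 °C, and viability read by CellTiter-Glo luminescence; concentration-effect curves were fitted after normalization.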
* = called active by the depositor; i = inactive; ? = inconclusive; . = no result given; [ ] = remark or other dose. Unless noted, calls come from the whole dose curve; as a rule, active = well fitted curve in the direction sought with a large enough effect; inconclusive = small, poorly fitted or top-dose-only effect, or another doubt; inactive = no such curve, though single readings can be large; an effect the other way counts as inactive or inconclusive. Potency is the fitted concentration of half-maximal effect.

SMILES	MCF10A rerep	RGS4 inhibitor	KB-V1 MDR tox	SW480 rereplic	TSG101-PTAP inh	KB-3-1 tox
c1ccc(C2=Nn3c(nnc3-c3ccncc3)SC2)cc1	8%	-1%	i	?	-8%	i
Cc1ccc2nc(-c3ccccn3)c(Nc3ccccc3C)n2c1	?	-7%[11.4 µM]	0.73µM*	3.7µM*	-4%	?
Cc1ccc(CCNC(=O)c2cn(C)c3ccc(S(=O)(=O)N4CCC(C)CC4)cc3c2=O)cc1	.	6%	i	.	.	?
CCCOc1ccc(N2C(=O)CC(N3CCC(C(=O)OCC)CC3)C2=O)cc1 (configuration not stated)	15µM*	-4%	i	2%	0%	i
Cc1c(-c2n[nH]c(=S)n2-c2ccc(C(F)(F)F)cc2)nnn1-c1ccccc1	13%	-44%	23µM*	1%	-2%	i
Cc1cccc(NC(=O)CSc2nc(C)cc(C)c2C(=O)Nc2ccc(Cl)cc2)c1	.	-8%	i	.	.	i
CCOC(=O)c1sc(Nc2ccc(Br)cc2)nc1C	?	-14%	i	-4%	-1%	i
Cc1cc(C)nc(Nc2ccc(O)cc2)n1	5%	-5%	i	-2%	-2%	i
CCc1nnc(NC(=O)CN2CCN(c3nc(-c4ccccc4)cs3)CC2)s1	?	-38%	21µM*	?	-6%	i
OCC1OC(n2ccc3c(NO)ncnc32)C(O)C1O (configuration not stated)	0.16µM*	-37%	0.52µM*	?	-4%	0.46µM*
CCC(CC)C(=O)c1c[nH]c(C(=O)NN)c1	10µM*	27%	i	?	0%	i
CCc1c(O)nc(SCC(=O)Nc2ccccc2)n(-c2ccccc2C)c1=O	.	.	i	.	.	i
CCCCCOC(=O)C1=C(C)Nc2nnnn2C1c1ccccc1Cl (configuration not stated)	?	-2%	21µM*	-3%	-8%	i
COc1ccc(NC(=O)CN(C)CC(=O)NC2CCC(C)CC2)cc1 (configuration not stated)	-4%	-52%	21µM*	2%	1%	i
O=C(CN1C(=O)NC2(CCCCCC2)C1=O)N1CCC(Cc2ccccc2)CC1	25%	10%[11.4 µM]	18µM*	1%	3%	?
O=C(c1ccccc1)N1N=C(c2ccccc2)CC1c1ccccc1 (configuration not stated)	30%	-2%	i	?	-4%	i
O=S(=O)(Nc1ccc(-c2nc3cccnc3s2)cc1)c1ccc(Cl)s1	8.2µM*	-16%	i	-2%	-2%	i
COC(=O)CSC1=C(C#N)C(c2ccc(C)cc2)C2=C(CCCC2=O)N1 (configuration not stated)	28%	-34%	i	0%	-4%	i
O=C(CSc1nc(-c2ccccc2)[nH]c1-c1ccccc1)Nc1ccc2c(c1)OCO2	.	-14%	i	.	.	?
Nc1c(-c2ccccc2)c(CSc2nc3ccccc3[nH]2)nn1-c1ccc(Cl)cc1	15%	-6%	i	3%	-1%	?
COc1ccc(C(CCNCc2ccc(N(C)C)cc2)c2ccccc2)cc1 (configuration not stated)	?	4%	?	18µM*	-7%	i
O=C(CSc1nnc(Cc2cccs2)n1Cc1ccco1)Nc1cc(Cl)cc(Cl)c1	?	?	i	-1%	0%	i
CC(C)C(=O)Nc1nc(-c2ccc(S(=O)(=O)N3CCOCC3)cc2)cs1	?	16%	.	9%	-2%	.
Cc1ccc(SCc2cc(=O)[nH]c(Nc3nc(C)c4cccc(C)c4n3)n2)cc1	-6%	2%	21µM*	-1%	.	i
CCc1cccc(NC(=O)Cn2c(=O)c3cccn3c3ccccc32)c1	18µM*	5%	i	3%	-4%	i
SMILES	MCF10A rerep	RGS4 inhibitor	KB-V1 MDR tox	SW480 rereplic	TSG101-PTAP inh	KB-3-1 tox
O=C1N(c2ccccc2C(F)(F)F)O[C@@]1(c1ccccc1)C1CCCC1	16µM*	-49%	i	-5%	-5%	i
O=C1CCCc2cc3c(cc21)CC1(C3)Cc2cc3c(cc2C1)C(=O)CCC3	3.3µM*	17%	i	5.8µM*	-2%	6.5µM*
Cc1nn(Cc2cccc(C(=O)O)c2)c(C)c1[N+](=O)[O-]	-1%	-5%	?	-6%	1%	i
COc1cc(CNc2ncnc3c2ncn3[C@H]2CN(Cc3cccc4ccccc34)C[C@@H](CO)O2)cc(OC)c1OC	.	.	21µM*	.	.	?
Cc1cc(C)cc(C(=O)N(Cc2nc(-c3ccc(Cl)cc3)no2)C(C)C)c1	.	19%	i	.	.	i
COc1ccc(NC(=O)Cn2c(=O)n(-c3ccc(OC)cc3)c(=O)c3sc4ccccc4c32)cc1	.	-15%	i	.	.	i
CC(C)(C)n1nnnc1C(c1cccs1)N(Cc1ccccc1)Cc1ccco1 (configuration not stated)	?	-27%	i	2%[9.22 µM]	1%	?
CCCn1nc(NC(=O)C(C)(C)C)c2cc3cc(OC)ccc3nc21	15µM*	37%	?	21µM*	-9%	i
CCOC(=O)c1c(NC(=O)c2cccc(N3C(=O)CCC3=O)c2)sc(C)c1C	14%	14%	10µM*	-4%	-5%	i
COc1cc(C(=O)Nc2ccc(Nc3ccccc3)cc2)cc(OC)c1OC	21µM*	-19%	i	26%	-6%	i
CC(C)c1ccc(CNCCSc2nnnn2-c2ccccc2)cc1	.	4%	i	.	.	i
N#Cc1ccc(-c2ccccc2)nc1SCC(=O)c1cccc(Cl)c1	14µM*	15%	i	0%	16%	i
CCCn1c(O)c(/C=C2\C=NN=C2c2ccccc2)sc1=S	9.2µM*	-13%	?	9%	1%	i
COc1ccc(CCNC(=O)c2cc(-c3ccc(C)c(C)c3)nc3ccccc23)cc1OC	.	-13%	i	.	.	i
CCCN1CCCc2cc(CN(CCCN3CCOCC3)C(=O)Nc3ccc(Cl)c(Cl)c3)ccc21	.	-11%	?	.	.	i
CC(=O)N1CCC2(CC1)CC(=O)c1cc(Cl)ccc1O2	1%	4%	i	2.3µM*	0%	i
CCN(Cc1ccccc1)Cc1c(O)ccc2oc(C)c(C(=O)Nc3ccccc3C)c12	.	13%	.	.	.	.
COc1cc(-n2c(N)c(C(=O)NCc3ccco3)c3nc4ccccc4nc32)cc(OC)c1OC	9.2µM*	-35%	i	12µM*	-5%	i
